# In publication PMC7862700, “An all-to-all approach to the identification of sequence-specific readers for epigenetic DNA modifications on cytosine”:
# What was measured:
# Experiment in all cases: DAPPL (digital affinity profiling via proximity ligation, sequencing); 10 mM Tris-HCl pH 7.5, 50 mM NaCl, 1 mM DTT, 4% glycerol, room temperature, 30 min; GST-TFs on glutathione beads, 16-mer random dsDNA library, 0.1% formaldehyde crosslink after washing; high values mean tight binding
# FLI1 = target: T1, FLI1 (Homo sapiens, UniProt Q01543 1-452); details: protein: recombinant; tags: N-terminal GST; dsDNA, one strand shown
# T1 sequence: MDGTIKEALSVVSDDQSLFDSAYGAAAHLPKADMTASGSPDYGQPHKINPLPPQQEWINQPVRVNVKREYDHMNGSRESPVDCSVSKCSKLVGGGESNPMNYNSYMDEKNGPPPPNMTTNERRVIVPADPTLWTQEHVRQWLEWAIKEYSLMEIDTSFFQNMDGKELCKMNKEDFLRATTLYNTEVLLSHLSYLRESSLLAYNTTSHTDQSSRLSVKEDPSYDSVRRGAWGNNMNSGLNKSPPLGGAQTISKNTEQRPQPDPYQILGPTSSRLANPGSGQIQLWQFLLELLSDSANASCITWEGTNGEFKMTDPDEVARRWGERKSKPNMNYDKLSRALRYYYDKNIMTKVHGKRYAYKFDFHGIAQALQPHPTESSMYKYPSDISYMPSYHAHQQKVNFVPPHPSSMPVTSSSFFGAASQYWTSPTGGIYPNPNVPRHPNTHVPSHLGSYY
# Method in brief: (§1)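 In yeast, human transcription factors were expressed with a GST fusion, then pulled down on glutathione beads and given DNA barcodes. Pooled with a tag-only sample, they were exposed to 200 nmole of a 16-mer random double-stranded DNA library (Tris/NaCl/DTT/glycerol buffer, room temperature, 30 min), washed, crosslinked with 0.1% formaldehyde, proximity-ligated using BsaI/T4 ligase for 1 h at 37 °C, PCR-amplified and read on an Illumina NextSeq500. Each hexamer's frequency of reads for a factor, divided by the matching frequency for the tag-only sample, gives the binding signal.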
# ELK1 = target: T2, ELK1 (Homo sapiens, UniProt P19419 1-428); details: protein: recombinant; tags: N-terminal GST; dsDNA, one strand shown
# T2 sequence: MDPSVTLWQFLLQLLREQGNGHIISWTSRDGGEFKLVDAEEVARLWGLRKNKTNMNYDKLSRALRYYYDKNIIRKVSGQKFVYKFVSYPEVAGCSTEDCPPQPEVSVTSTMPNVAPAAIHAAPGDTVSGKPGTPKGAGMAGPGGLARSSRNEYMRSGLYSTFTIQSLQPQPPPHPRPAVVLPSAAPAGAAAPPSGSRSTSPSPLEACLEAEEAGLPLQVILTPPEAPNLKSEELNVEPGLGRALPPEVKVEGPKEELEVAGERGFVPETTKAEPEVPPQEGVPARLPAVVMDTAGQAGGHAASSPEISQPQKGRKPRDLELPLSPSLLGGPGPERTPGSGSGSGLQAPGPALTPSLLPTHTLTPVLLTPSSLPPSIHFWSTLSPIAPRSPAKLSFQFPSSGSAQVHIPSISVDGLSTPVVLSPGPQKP
# Method in brief: as §1
# GABPA = target: T3, GABPA (Homo sapiens, UniProt Q06546 1-454); details: protein: recombinant; tags: N-terminal GST; dsDNA, one strand shown
# T3 sequence: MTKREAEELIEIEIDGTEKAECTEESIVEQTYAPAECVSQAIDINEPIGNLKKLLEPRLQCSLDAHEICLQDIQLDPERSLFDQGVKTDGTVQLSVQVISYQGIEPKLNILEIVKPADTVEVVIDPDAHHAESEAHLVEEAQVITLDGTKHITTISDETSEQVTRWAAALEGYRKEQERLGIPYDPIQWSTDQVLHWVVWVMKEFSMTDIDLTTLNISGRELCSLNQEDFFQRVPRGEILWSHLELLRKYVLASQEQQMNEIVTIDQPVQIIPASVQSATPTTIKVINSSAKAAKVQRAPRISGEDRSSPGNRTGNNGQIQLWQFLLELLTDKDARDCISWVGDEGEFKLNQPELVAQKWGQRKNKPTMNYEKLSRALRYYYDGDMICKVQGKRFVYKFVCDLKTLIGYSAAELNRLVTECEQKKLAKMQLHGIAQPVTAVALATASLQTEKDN
# Method in brief: as §1
# ERG = target: T4, ERG (Homo sapiens, UniProt P11308 1-479); details: protein: recombinant; tags: N-terminal GST; dsDNA, one strand shown
# T4 sequence: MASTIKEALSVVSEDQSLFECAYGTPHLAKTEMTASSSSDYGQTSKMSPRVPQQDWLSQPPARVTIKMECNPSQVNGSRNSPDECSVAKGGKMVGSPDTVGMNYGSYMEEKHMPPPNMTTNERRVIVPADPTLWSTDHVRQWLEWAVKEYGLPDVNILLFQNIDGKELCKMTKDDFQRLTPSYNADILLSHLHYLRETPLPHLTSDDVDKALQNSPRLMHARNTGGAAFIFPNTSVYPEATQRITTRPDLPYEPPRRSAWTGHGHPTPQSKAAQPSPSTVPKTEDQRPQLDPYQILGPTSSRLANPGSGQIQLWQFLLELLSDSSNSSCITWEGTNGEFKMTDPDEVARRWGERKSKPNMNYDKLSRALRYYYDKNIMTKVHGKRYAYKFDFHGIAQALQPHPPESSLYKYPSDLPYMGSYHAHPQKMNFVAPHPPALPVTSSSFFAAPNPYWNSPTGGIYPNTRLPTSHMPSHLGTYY
# Method in brief: as §1
# ELF1 = ELF1 (Homo sapiens, UniProt P32519 1-619); details: protein: recombinant; tags: N-terminal GST; dsDNA, one strand shown
# Method in brief: as §1
# EHF = target: T5, EHF (Homo sapiens, UniProt Q9NZC4 1-300); details: protein: recombinant; tags: N-terminal GST; dsDNA, one strand shown
# T5 sequence: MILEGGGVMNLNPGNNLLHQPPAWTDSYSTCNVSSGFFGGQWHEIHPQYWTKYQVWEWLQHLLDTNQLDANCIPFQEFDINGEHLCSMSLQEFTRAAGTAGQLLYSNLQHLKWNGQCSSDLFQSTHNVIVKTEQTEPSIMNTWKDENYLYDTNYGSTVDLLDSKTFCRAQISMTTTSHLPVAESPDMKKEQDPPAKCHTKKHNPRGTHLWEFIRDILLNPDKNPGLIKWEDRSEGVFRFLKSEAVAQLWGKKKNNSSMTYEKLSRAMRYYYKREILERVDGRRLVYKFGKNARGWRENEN
# Method in brief: as §1
# SPI1 = SPI1 (Homo sapiens, UniProt P17947 1-270); details: protein: recombinant; tags: N-terminal GST; dsDNA, one strand shown
# Method in brief: as §1
# SPIB = SPIB (Homo sapiens, UniProt Q01892 1-262); details: protein: recombinant; tags: N-terminal GST; dsDNA, one strand shown
# Method in brief: as §1
# ELK3 = target: T6, ELK3 (Homo sapiens, UniProt P41970 1-407); details: protein: recombinant; tags: N-terminal GST; dsDNA, one strand shown
# T6 sequence: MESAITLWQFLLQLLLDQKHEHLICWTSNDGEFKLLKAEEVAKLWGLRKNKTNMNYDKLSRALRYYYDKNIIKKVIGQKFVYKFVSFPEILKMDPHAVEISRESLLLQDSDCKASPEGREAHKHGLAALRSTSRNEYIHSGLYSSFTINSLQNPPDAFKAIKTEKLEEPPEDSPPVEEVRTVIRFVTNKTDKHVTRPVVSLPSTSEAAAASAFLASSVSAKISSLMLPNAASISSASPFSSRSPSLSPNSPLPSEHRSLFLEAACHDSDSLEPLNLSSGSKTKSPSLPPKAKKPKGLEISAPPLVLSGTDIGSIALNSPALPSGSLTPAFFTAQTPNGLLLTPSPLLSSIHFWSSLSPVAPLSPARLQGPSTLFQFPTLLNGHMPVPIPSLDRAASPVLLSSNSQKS
# Method in brief: as §1
# FEV = target: T7, FEV (Homo sapiens, UniProt Q99581 1-238); details: protein: recombinant; tags: N-terminal GST; dsDNA, one strand shown
# T7 sequence: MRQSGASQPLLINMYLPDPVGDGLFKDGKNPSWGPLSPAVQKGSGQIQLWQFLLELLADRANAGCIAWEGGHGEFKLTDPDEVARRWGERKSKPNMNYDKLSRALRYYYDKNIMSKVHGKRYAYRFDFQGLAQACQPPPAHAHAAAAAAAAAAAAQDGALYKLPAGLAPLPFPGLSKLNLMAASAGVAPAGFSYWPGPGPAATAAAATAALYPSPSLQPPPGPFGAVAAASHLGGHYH
# Method in brief: as §1
# ETV5 = ETV5 (Homo sapiens, UniProt P41161 1-510); details: protein: recombinant; tags: N-terminal GST; dsDNA, one strand shown
# Method in brief: as §1
# HSF1 = HSF1 (Homo sapiens, UniProt Q00613 1-529); details: protein: recombinant; tags: N-terminal GST; chain copies: 3; dsDNA, one strand shown
# Method in brief: as §1
# SPIC = target: T8, SPIC (Homo sapiens, UniProt Q8N5J4 1-248); details: protein: recombinant; tags: N-terminal GST; dsDNA, one strand shown
# T8 sequence: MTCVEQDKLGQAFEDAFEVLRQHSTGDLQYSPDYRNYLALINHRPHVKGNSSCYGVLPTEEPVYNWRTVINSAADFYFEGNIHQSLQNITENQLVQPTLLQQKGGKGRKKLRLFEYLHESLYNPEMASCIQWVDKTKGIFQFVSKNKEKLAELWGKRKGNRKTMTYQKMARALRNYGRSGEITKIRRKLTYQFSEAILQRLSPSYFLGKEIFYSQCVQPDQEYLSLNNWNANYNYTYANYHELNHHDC
# Method in brief: as §1
# ELF4 = ELF4 (Homo sapiens, UniProt Q99607 1-663); details: protein: recombinant; tags: N-terminal GST; dsDNA, one strand shown
# Method in brief: as §1
# ELK4 = target: T9, ELK4 (Homo sapiens, UniProt P28324-2 1-405); details: protein: recombinant; tags: N-terminal GST; dsDNA, one strand shown
# T9 sequence: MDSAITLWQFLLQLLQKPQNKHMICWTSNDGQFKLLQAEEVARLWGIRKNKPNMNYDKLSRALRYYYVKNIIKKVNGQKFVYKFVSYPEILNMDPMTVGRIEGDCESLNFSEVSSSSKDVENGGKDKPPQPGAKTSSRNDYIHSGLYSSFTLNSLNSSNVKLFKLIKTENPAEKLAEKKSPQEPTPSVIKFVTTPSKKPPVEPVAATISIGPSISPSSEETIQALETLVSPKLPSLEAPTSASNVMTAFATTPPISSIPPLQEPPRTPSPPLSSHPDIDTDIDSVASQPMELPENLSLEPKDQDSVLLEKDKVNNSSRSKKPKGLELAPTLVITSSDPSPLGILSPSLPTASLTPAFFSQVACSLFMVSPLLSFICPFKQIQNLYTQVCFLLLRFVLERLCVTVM
# Method in brief: as §1
# ETV2 = target: T10, ETV2 (Homo sapiens, UniProt O00321 1-342); details: protein: recombinant; tags: N-terminal GST; dsDNA, one strand shown
# T10 sequence: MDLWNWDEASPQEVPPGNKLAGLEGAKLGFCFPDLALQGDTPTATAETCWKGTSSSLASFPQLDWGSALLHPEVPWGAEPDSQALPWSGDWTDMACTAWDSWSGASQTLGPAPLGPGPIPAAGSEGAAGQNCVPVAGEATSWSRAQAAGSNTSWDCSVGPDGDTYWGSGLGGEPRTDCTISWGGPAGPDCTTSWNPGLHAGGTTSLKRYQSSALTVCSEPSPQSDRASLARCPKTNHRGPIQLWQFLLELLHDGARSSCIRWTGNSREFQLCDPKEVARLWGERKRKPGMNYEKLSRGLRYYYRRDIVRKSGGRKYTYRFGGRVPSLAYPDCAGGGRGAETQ
# Method in brief: as §1
# ELF3 = target: T11, ELF3 (Homo sapiens, UniProt P78545 1-371); details: protein: recombinant; tags: N-terminal GST; dsDNA, one strand shown
# T11 sequence: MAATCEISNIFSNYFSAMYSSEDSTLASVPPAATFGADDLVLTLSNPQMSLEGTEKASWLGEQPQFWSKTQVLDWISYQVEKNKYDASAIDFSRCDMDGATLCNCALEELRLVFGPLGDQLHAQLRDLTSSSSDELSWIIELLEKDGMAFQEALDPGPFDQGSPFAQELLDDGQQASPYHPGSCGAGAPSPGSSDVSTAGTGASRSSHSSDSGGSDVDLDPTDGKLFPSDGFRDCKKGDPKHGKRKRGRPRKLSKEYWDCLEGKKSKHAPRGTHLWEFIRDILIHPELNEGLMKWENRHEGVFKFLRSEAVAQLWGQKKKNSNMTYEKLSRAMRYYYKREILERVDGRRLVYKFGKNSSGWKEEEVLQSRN
# Method in brief: as §1
# ETV1 = ETV1 (Homo sapiens, UniProt P50549 1-477); details: protein: recombinant; tags: N-terminal GST; dsDNA, one strand shown
# Method in brief: as §1
# SPIB, sequence (Q01892 whole entry): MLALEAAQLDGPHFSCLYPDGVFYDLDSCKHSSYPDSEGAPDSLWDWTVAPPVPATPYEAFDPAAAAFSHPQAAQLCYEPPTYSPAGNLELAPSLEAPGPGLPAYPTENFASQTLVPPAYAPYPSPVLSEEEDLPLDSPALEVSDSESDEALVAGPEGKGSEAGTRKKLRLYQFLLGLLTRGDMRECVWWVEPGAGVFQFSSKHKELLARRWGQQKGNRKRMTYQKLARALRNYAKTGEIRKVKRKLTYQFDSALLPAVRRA
# ETV5, sequence (P41161 whole entry): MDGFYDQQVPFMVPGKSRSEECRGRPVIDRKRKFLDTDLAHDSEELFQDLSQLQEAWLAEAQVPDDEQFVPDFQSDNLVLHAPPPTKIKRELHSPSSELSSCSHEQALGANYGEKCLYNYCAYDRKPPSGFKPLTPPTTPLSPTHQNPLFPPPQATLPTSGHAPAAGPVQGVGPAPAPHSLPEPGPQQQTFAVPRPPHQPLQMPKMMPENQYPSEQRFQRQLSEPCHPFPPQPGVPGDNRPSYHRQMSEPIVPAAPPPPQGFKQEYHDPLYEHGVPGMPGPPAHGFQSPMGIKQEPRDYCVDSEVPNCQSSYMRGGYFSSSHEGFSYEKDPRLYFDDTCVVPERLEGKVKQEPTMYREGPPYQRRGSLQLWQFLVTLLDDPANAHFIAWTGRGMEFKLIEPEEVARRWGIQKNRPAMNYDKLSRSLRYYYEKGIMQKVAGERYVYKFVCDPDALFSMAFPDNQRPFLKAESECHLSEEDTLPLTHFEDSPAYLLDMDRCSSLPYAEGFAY
# ELF1, sequence (P32519 whole entry): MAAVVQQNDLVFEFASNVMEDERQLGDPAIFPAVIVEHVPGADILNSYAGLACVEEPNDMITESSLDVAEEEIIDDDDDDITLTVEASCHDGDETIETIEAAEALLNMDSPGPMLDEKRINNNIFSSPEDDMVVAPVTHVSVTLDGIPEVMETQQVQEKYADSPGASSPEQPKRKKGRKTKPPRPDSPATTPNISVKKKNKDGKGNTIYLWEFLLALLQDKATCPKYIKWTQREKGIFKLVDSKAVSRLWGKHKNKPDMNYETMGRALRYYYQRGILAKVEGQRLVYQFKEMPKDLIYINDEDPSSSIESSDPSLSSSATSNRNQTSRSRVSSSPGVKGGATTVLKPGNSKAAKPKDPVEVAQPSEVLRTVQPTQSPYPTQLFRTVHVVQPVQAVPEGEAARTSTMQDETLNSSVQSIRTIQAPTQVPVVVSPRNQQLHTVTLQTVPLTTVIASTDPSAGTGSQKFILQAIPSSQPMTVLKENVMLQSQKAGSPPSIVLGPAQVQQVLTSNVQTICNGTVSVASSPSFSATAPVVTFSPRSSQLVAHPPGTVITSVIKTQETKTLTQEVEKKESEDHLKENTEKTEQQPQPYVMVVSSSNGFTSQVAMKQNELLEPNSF
# HSF1, sequence (Q00613 whole entry): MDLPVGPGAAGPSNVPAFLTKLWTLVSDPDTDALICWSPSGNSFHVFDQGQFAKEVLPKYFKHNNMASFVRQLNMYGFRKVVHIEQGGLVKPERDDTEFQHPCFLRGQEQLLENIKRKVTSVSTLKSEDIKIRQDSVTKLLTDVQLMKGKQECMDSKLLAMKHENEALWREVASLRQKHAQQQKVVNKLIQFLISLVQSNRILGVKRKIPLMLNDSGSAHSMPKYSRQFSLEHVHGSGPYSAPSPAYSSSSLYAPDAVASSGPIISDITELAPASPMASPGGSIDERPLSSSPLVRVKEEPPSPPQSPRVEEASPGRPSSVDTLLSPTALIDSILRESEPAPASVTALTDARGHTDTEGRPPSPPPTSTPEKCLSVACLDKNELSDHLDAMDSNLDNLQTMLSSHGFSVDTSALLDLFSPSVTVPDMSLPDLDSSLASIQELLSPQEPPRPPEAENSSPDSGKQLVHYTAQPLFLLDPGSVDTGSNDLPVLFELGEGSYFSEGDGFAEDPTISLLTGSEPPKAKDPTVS
# ELF4, sequence (Q99607 whole entry): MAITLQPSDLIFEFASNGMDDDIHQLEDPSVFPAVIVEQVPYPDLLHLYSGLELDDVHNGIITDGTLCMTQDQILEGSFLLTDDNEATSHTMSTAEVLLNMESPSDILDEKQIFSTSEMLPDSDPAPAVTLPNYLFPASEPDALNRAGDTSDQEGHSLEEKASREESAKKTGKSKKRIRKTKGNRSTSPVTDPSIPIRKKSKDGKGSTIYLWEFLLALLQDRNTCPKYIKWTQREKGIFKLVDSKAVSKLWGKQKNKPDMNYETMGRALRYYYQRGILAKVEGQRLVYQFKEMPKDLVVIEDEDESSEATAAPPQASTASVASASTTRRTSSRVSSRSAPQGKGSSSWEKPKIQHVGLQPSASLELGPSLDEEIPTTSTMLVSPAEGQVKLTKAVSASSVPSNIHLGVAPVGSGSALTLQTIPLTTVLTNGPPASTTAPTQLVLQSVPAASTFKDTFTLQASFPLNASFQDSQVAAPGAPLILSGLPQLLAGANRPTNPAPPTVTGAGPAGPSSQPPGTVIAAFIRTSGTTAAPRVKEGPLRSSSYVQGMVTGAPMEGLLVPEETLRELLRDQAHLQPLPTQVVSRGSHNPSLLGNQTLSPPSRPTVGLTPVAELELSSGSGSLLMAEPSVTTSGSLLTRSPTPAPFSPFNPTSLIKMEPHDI
# ETV1, sequence (P50549 whole entry): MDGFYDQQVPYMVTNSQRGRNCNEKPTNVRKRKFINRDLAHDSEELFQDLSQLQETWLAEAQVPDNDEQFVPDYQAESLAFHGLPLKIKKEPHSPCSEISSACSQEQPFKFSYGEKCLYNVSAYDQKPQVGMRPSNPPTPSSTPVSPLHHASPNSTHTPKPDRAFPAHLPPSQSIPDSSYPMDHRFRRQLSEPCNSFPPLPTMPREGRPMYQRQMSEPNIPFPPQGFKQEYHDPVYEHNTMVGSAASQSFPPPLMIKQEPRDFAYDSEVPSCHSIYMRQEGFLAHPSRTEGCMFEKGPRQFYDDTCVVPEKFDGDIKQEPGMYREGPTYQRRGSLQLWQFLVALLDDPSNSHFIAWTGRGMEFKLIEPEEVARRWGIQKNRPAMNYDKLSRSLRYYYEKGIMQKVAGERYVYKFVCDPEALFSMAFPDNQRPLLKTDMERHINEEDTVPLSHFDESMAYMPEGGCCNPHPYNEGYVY
sequence,measurement,setting,value
TGACCA,binding signal,FLI1,"1.25 fold enrichment (6-mer frequency, TF over GST control)"
same,binding signal,ELK1,"1.32 fold enrichment (6-mer frequency, TF over GST control)"
same,binding signal,GABPA,"1.33 fold enrichment (6-mer frequency, TF over GST control)"
same,binding signal,ERG,"1.15 fold enrichment (6-mer frequency, TF over GST control)"
same,binding signal,ELF1,"1.29 fold enrichment (6-mer frequency, TF over GST control)"
same,binding signal,EHF,"1.33 fold enrichment (6-mer frequency, TF over GST control)"
same,binding signal,SPI1,"1.25 fold enrichment (6-mer frequency, TF over GST control)"
same,binding signal,SPIB,"1.21 fold enrichment (6-mer frequency, TF over GST control)"
same,binding signal,ELK3,"1.45 fold enrichment (6-mer frequency, TF over GST control)"
same,binding signal,FEV,"1.22 fold enrichment (6-mer frequency, TF over GST control)"
same,binding signal,ETV5,"1.23 fold enrichment (6-mer frequency, TF over GST control)"
same,binding signal,HSF1,"1.05 fold enrichment (6-mer frequency, TF over GST control)"
same,binding signal,SPIC,"1.06 fold enrichment (6-mer frequency, TF over GST control)"
same,binding signal,ELF4,"1.29 fold enrichment (6-mer frequency, TF over GST control)"
same,binding signal,ELK4,"1.29 fold enrichment (6-mer frequency, TF over GST control)"
same,binding signal,ETV2,"1.17 fold enrichment (6-mer frequency, TF over GST control)"
same,binding signal,ELF3,"1.11 fold enrichment (6-mer frequency, TF over GST control)"
same,binding signal,ETV1,"1.21 fold enrichment (6-mer frequency, TF over GST control)"
